Laboratory results from paper PMC4336329 (PLoS ONE, 2015).
In all, about 310,000 compounds went through this assay and about 14,000 (4.5%) showed an effect of 50% or more. Effects have a minus sign here. What follows is part of a selection rich in strong results, with near analogues and random picks from the rest.

Each compound was assayed against human ether-à-go-go-related gene (hERG) potassium channel (human, UniProt Q12809) (assay: primary screen, population patch clamp on CHO cells stably expressing hERG; higher = less effect of the substance).
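Further: peak tail current of the secondary pulse compared with the same well before compound.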

Chain of human ether-à-go-go-related gene (hERG) potassium channel (Q12809 whole entry, looked up): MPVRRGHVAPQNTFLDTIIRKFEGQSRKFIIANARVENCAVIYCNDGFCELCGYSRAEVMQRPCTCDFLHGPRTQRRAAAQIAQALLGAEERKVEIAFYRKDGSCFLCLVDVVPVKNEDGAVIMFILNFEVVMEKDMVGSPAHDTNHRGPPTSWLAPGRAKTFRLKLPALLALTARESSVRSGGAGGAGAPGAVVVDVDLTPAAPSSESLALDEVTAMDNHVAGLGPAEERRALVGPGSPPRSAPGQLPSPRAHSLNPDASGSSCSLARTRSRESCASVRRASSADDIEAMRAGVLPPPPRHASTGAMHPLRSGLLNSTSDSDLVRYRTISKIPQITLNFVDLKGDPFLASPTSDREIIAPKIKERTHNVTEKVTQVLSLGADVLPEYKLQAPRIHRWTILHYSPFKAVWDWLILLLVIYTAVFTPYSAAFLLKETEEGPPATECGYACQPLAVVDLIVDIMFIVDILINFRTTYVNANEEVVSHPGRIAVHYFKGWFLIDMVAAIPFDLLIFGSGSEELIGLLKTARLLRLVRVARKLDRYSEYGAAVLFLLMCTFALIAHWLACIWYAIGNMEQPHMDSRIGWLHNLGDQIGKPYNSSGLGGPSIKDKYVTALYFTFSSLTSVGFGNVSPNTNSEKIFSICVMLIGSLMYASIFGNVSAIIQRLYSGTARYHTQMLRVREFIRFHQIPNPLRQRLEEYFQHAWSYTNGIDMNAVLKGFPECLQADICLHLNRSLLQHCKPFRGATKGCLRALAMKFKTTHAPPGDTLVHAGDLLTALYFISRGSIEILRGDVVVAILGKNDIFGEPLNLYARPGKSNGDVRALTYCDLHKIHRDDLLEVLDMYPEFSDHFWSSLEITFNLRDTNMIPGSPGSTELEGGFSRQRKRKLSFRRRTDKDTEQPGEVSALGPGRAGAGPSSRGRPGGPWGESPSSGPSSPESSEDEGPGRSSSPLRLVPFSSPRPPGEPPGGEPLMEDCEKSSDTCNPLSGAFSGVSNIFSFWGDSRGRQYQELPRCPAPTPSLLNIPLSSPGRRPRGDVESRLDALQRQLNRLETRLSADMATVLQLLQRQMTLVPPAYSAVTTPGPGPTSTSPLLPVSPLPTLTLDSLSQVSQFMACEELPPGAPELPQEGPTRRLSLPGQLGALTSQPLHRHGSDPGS

| Compound | hERG current change (%, negative = inhibition) at 10uM [%] |
| --- | --- |
| COc1ccc(OC)c(NC(=O)CCc2nnc3ccc(NCc4ccco4)nn23)c1 | -15.2 |
| O=C(Nc1cccc(Cl)c1)c1ccc(NCCCN2CCOCC2)c([N+](=O)[O-])c1 | -37.9 |
| O=C(NN1CC(C(=O)OCc2ccccc2F)CC1=O)c1ccccc1 (centres unmarked) | -56.8 |
| COc1ccc(C(=O)Nc2cccc(-c3nnc(-c4ccco4)o3)c2)cc1 | -37.4 |
| COC(=O)c1ccc(N2CCN(C)CC2)c(NC(=O)c2sc3ccccc3c2Cl)c1 | 13.1 |
| Cc1cc(NC(=O)C2COc3ccccc3O2)no1 (centres unmarked) | -0.48 |
| Cc1cccc(CS(=O)(=O)Cc2ccc(C(=O)NCCc3ccccc3)o2)c1 | -38.8 |
| COc1ccccc1N(CC(=O)NCC1CCCO1)C(=O)CNS(=O)(=O)c1ccccc1 (centres unmarked) | -0.369 |
| COc1ccccc1N1CCN(Cc2nc(N)nc(Nc3ccccc3)n2)CC1 | -69.6 |
| CSCC[C@H](NC(=O)COc1ccc(Cl)cc1Cl)c1nc2ccccc2[nH]1 | 14.7 |
| COc1ccc(OCC(O)CN(CC(O)COc2ccc(OC)cc2)c2cccc(O)c2)cc1 (centres unmarked) | 2.41 |
| Cc1ccc(S(=O)(=O)N2CCN(Cc3nc4sc5c(c4c(=O)[nH]3)CCCC5)CC2)cc1 | -21.3 |
| Cc1ccc(CN2CCC(CNC(=O)Nc3ccccc3F)CC2)cc1 | -69.7 |
| CC(C)(C)NCC(=O)N/N=C/c1ccc(OCc2ccccc2)cc1 | -60.5 |
| CCN(CC)CCCNC(=O)CSc1c2c(nc3cc(Cl)ccc13)CCCC2 | -48.4 |
| COc1ccc(N2CCN(C(=O)c3ccc(C)cc3)CC2)c([N+](=O)[O-])c1 | -62.9 |
| O=C(c1ccco1)N1CCN(Cc2nc(-c3cccs3)no2)CC1 | -38.1 |
| CCc1nnc(NC(=O)C2(C)COC(c3ccc(OC)cc3)OC2)s1 (centres unmarked) | 10.1 |
| CCOc1ccc(NC(=O)CN2CCN(C(=O)C3CCCO3)CC2)cc1 (centres unmarked) | -32.6 |
| Cc1ccc(S(=O)(=O)N[C@H](C(=O)N2CCC(C(=O)N[C@@H](CC(=O)O)C(=O)O)CC2)C(C)C)cc1 | 24.9 |
| O=C(CSc1nnc(NC(=O)c2ccco2)s1)NC1CCCCC1 | 2.07 |
| COc1ccc(N2CCN(C(=O)CSc3ccccc3N)CC2)cc1 | 3.07 |

| Compound | hERG current change (%, negative = inhibition) at 10uM [%] |
| --- | --- |
| COc1ccccc1Cn1c(=O)c2ccccc2n2c(SCC(=O)N3CCCCC3)nnc12 | 15.2 |
| CC1CCCN(CC(=O)Nc2cc(Cl)ccc2Oc2ccccc2)C1 (centres unmarked) | 14.3 |
| O=[N+]([O-])c1cccnc1N1CCC(c2cc(-c3cccc(C(F)(F)F)c3)n[nH]2)CC1 | -13.7 |
| Cc1cc(N2CCN(S(=O)(=O)c3ccc(Cl)cc3)CC2)c2ccccc2n1 | -77.8 |
| Cc1ccc(C2=NCCn3c2c2ccc(C(F)(F)F)cc2[n+]3[O-])cc1 | -26.2 |
| CCC(c1nnnn1Cc1ccc(F)cc1)N1CCN(C)CC1 (centres unmarked) | -1.38 |
| O=C(CCC(=O)Nc1cccc(C(F)(F)F)c1)NCC1CCCO1 (centres unmarked) | 11.1 |
| O=C(NCc1cccnc1)c1cc(Sc2ccc(F)cc2F)nc2ccccc12 | -55.3 |
| CC1CCN(S(=O)(=O)c2ccc3c(c2)N(CC(=O)NCCCN2CCCC(C)C2)C(=O)CO3)CC1 (centres unmarked) | -8.35 |
| OCC1(Cc2ccc(F)cc2F)CCCN(Cc2ccc(Cl)cc2)C1 (centres unmarked) | -74.6 |
| COc1ccc(S(=O)(=O)N2CCN(CC(=O)Nc3cc(C(F)(F)F)ccc3Cl)CC2)cc1 | -4.6 |
| CCSc1nc2c(c(=O)n1-c1ccc(F)cc1)SCC2 | -4.12 |
| O=C(CCN1C(=O)C2C3C=CC(C3)C2C1=O)N1CCN(c2ccc(F)cc2)CC1 (centres unmarked) | -25.8 |
| COc1ccc(-c2nn(CCC#N)cc2C(=O)Nc2ccccc2Br)cc1[N+](=O)[O-] | -39.6 |
| Cc1nc2cc(-c3cccc(F)c3)nn2c(C)c1CCC(=O)N1CCC2(CC1)OCCO2 | -37.5 |
| CN1CCN(C(=O)c2ccc(Cl)cc2)CC1 | 8.8 |
| Cc1cc(C)n2[nH]c(=O)c(N=Nc3cccc(C(F)(F)F)c3)c2n1 | -23.8 |
| N#CCCNC(=O)Cn1c(COc2ccc(Cl)cc2)nc2ccccc21 | -24.5 |
| COc1ccc(CNc2ncc(-c3ccccc3)n2C)cc1 | -32.6 |
| CCC(=O)OC1(C)C(=O)C2=COC(c3ccc(OC)cc3)=CC2=C(Br)C1=O (centres unmarked) | 1.2 |
| CCOC(=O)COc1coc(CN2CCN(c3ccc(F)cc3)CC2)cc1=O | -19.4 |
| COc1ccc2oc(=O)c(C(=O)N3CCCc4ccccc43)cc2c1 | -63.1 |
